Potency and activation data for 40 compounds are collected here from PubChem BioAssay (NCATS).

A number with no mark means an inactive call. Where a call stands in place of a potency, no number is given. Calls of active or inactive are those of the source. Calls come from the whole dose curve; as a rule, active = well fitted curve in the direction sought with a large enough effect; inconclusive = small, poorly fitted or top-dose-only effect, or another doubt; inactive = no such curve, though single readings can be large or run the other way. Numbered stars: 1 amine (or outer) side, 2 acyl side, 3 side chain; on linkers, the order of the positions; unused ones are H or OH. Square brackets hold non-standard residues; d marks the D form. Peptide text beside a SMILES is read from it. ξ: configuration not given here. X4 = O=C(C1CC2(c3ccc(O)cc3)c3ccccc3NC2N1[*:1])[*:2]; ξW = NC(Cc1c[nH]c2ccccc12)C(=O)O; ξY = NC(Cc1ccc(O)cc1)C(=O)O

The test is described as follows: qHTS for ATAD5 Agonist screened against the NCATS CANVASS Library (AID 1347367). The settings on record: HEK293T ATAD5-luciferase reporter, luminescence, 16 h; series mostly up to 46.1 µM. An excerpt:
Natural products and their derivatives continue to be wellsprings of nascent therapeutic potential. However, many laboratories have limited resources for biological evaluation, leaving their previously isolated or synthesized compounds largely or completely untested. To address this issue, the Canvass library of natural products was assembled (https://tripod.nih.gov/canvass), in collaboration with academic and industry researchers, for quantitative high-throughput screening (qHTS) across a diverse set of cell-based and biochemical assays. The pure (>85% purity by liquid chromatography/mass spectrometry [LC/MS]) Canvass library of 346 natural products were submitted by 45 academic laboratories and companies around the world. We collected pure natural products to circumvent deconvolution and structure elucidation due to time and resource limitations. The library was formatted into 1536-well plates and evaluated in 50 qHTS (in an 11-pnt concentration series) bioassays with broad scope of disease-relevant mechanisms. The resulting data set from 50 different assays was then systematically analyzed to identify overall trends and specific natural products with interesting biological activities. Reported herein are the results of each individual qHTS and their corresponding assay protocol. Human ATAD5 is a biomarker for identifying gentoxic compounds because ATAD5 protein levels increase post-transcriptionally in response to DNA damage. A cell-based assay is used to detect DNA damage inducers and genotoxic compounds as well. The assay is based upon a luciferase reporter gene under control of ATAD5 that has been stably integrated into HEK 293T cells. Luminescence intensity is proportional to ATAD5 expression. National Center for Advancing Translational Sciences (NCATS), Rockville, MD National Institute of Health (NIH), Bethesda, Maryland
ATAD5 Agonist assay protocol: 1. In a 1536 well, tissue culture treated white solid bottom plates (Greiner Bio-One North America), 5 uL of HEK293T-ATAD5 cell solution (2000 cells / well) was dispensed using the Multidrop Combi dispenser (Thermo Fisher Scientific). 2. The assay plates were incubated for 5hr at 37C, 5% CO2 to allow the cells to acclimate and attach. 3. Controls and compounds were pin transferred (~23 nL volume) to the assay plates via Wako Pin-tool (Wako Automation, Richmond VA) equipped with a 1536 pin head. The compounds were transferred to columns 5-48 resulting in a final concentration ranging from 0.6nM to 92uM. Methyl methanesulfonate (MMS) was used as a control in various concentrations (columns 1: dose response, column2: 0.7mM, and column3: 0.6mM). DMSO (0.46% final concentration was used as a negative control. 4. The assay plates were further incubated in the dark at 37C, 5% CO2 for 16hr. 5. To measure cell viability, 1uL of CellTiter-Fluor (Promega) reagent was then added to the assay plates (column 1-48, rows 1-32). The assay plates were incubated in the dark for 1hr at 37C, 5% CO2. 6. A first readout of fluorescence signal was acquired via the ViewLux (PerkinElmer) plate reader using filter sets for AFC (380-400nmEx/505Em) and 1 second exposure setting. 7. To measure ATAD5 activation, 4uL of Amplite (AAT Bioquest) reagent was then added to the assay plates (column 1-48, rows 1-32). The assay plates were further incubated in the dark at room temperature for 30min. 8. A second readout of luminescence signal was acquired via the ViewLux plate reader using a clear emission filter, 10 second exposure setting. Fox JT1, et al. High-throughput genotoxicity assay identifies antioxidants as inducers of DNA damage response and cell death. Proc Natl Acad Sci U S A. 2012 Apr 3;109(14):5423-8.
(In general: In qHTS, concentration-response curves come from the screen itself.)
As for `C=C(C)[C@@H]1CC[C@]2(C)CC[C@]3(C)[C@H](CC[C@@H]4[C@@]5(C)CC[C@H](O)C(C)(C)[C@@H]5CC[C@]43C)[C@@H]12`, the Potency result was “inactive”. Still for that read-out and setting: the same measure for `COc1ccc(/C=C2\COc3cc(O)ccc3C2=O)cc1`: “inactive”. As for `CS/C=C/C(N)=O`, the Potency result is “inactive”. Take `C=C1C(=O)C[C@H]2C[C@@H]1[C@]2(C)CCC=C(C)C`: the Potency result was “inactive”. On to `COc1ccc([C@@H]2c3cc(OC)c(OC)cc3C(=O)C(C)C2C)cc1OC` (stereo not given in full), for which the Potency entry was “inactive”. `C/C=C1/CC[C@@H]2c3[nH]c4ccccc4c3CCN2C1`: the Potency result is “inactive”. As for `CO[C@H]1/C=C/CC[C@@H](S[C@@H]2O[C@H](CO)[C@@H](O)[C@H](O)[C@H]2O)CC(=O)O[C@@H](/C(C)=C/[C@H](C)C(=O)CCCC2CC(=O)NC(=O)C2)[C@@H](C)[C@@H]1O`, the Potency entry was “inactive”. As for `C=C1C[C@@]23C=CC(=O)[C@@](C)(CCC(=O)Nc4c(O)ccc(C(=O)O)c4O)C2C[C@@H]1CC3O` (stereo not given in full), the Potency entry is “inactive”.

On to `Cc1cc(O)cc2oc(C[C@H](C)O)cc(=O)c12`, for which the Potency result was “inactive”. For `C[C@@H]1O[C@H](c2c(O)cc(O)c3c(=O)cc(-c4ccc(O)cc4)oc23)[C@H](O)[C@H](O)[C@H]1O`, the Potency result is “inactive”. Turning to `CC1C(=O)C23CCC1C[C@@]21O[C@H]2C(C)(C)C=CC(=O)[C@@]23COC1=O` (stereo not given in full), the Potency entry was “inactive”.

Take `C/C(=C\[C@H](C)C(=O)CCCC1CC(=O)NC(=O)C1)C(O)[C@@H](C)[C@H](O)C/C=C/CC/C=C/C(=O)O` (stereo not given in full): the Potency entry was “inactive”. Turning to `Oc1ccc(C2c3c(O)cc(O)cc3[C@@H]3C(c4ccc(O)cc4)c4c(O)cc(O)cc4[C@H]23)cc1` (stereo not given in full), the Potency entry was “inactive”. On to `C/C=C/c1cc(OC)c2c(c1)[C@@H](C)[C@H](c1ccc(O)c(OC)c1)O2`, for which the Potency entry is “inactive”. Regarding `CN1C(=O)[C@]23SS[C@@]1(C)C(=O)N2[C@H]1Nc2ccccc2[C@]1(c1c[nH]c2ccccc12)[C@@H]3O`, the Potency result was “inactive”. Same read-out and setting: the value for `C=C[C@]1(C)CC[C@@H]([C@H](C)C(=O)OCC)O1` was “inactive”; that for `C=C(C)CC[C@H](Cc1c(O)cc(O)c2c1O[C@H](c1ccc(O)cc1O)CC2=O)C(=C)C` was “inactive”. With `COc1ccc2cc(NC(=O)C3=NO[C@H]4[C@H](O)C=C[C@@H](Cl)[C@@]4(O)C3)c(=O)oc2c1OC`, the Potency entry was “inactive”.

As to `O=C(OC1Cc2c(O)cc(O)cc2OC1c1cc(O)c(O)c(O)c1)c1cc(O)c(O)c(O)c1` (stereo not given), the Potency entry was “inactive”. Turning to `CN1CC[C@]2(c3cccc4c3N[C@@H]3N(C)CC[C@]43[C@@]34CCN(C)[C@@H]3Nc3ccccc34)c3ccccc3N[C@H]12`, the Potency entry was “inactive”. Turning to `C[C@@H]1C(=O)[C@]23CC[C@H]1C[C@]21O[C@H]2C(C)(C)C=CC(=O)[C@]23COC1=O`, the Potency result is “inactive”. On to `C=CC(=C)CC[C@]1(C)[C@H]2C[C@H](OC(=O)C(C)CC)C=C3[C@H](OC(C)=O)O[C@H](OC(C)=O)[C@@]32[C@H](OC)C[C@@H]1C` (stereo not given in full), for which the Potency entry is “inactive”.

With `CN1CCc2cc3c(c4c2[C@H]1[C@@H](O)c1ccccc1-4)OCO3`, the Potency result was “inactive”. As for `CC1(C)[C@H](Br)CC[C@]23C[C@]4(C)C(=O)CC12C[C@H]34`, the Potency result was “inactive”.

Consider `CO[C@@H]1[C@H](O)[C@@H](C)O[C@@H](OC[C@@H]2C(C)OC(=O)/C=C/[C@H](C)C(O[C@@H]3O[C@H](C)CC4(OC(=O)O[C@@H]4C)C3O)[C@@H](C)CC(C)C(=O)CC[C@H]3OC23)[C@@H]1OC` (stereo not given in full), for which the Potency result was “inactive”. Same read-out and setting: the same measure for `CC(=O)NC[C@@H]1O[C@H](CC/C=C(C)/C(C)=C/C=O)[C@H](C)C[C@H]1O`: “inactive”. In the case of `CC(=O)O[C@@H]1C=C2C(=O)OC[C@]2(O)[C@@]2(C)CCCC(C)(C)[C@H]12`, the Potency result was “inactive”.

Turning to `CNc1ccc(Cl)cc1C(=O)OC[C@]1(C)[C@H]2CC[C@]3(C)[C@@H](C[C@@H](OC)[C@H](C)[C@H]3C3=C(O)C(=O)OC3O)[C@]2(C)CC[C@H]1O` (stereo not given in full), the Potency result is “inactive”.

For `COc1cc(O)c2c3c(c(O)cc(C)c13)C(=O)OC2`, the Potency entry is “inactive”. In the case of `CN1C(=O)C2C(N=CN2C)N(C)C1=O` (stereo not given), the Potency result is “inactive”. Consider `CCC1=C2CCCN3C(=O)O[C@H]([C@H]1OC(C)=O)[C@H]23`, for which the Potency result was “inactive”. As for `CC1(C)CCC[C@]2(C)[C@@H]1CC[C@@]13C[C@@H](CC[C@H]12)C(C)(O)C3` (stereo not given in full), the Potency entry was “inactive”. `CC12C[C@]3(O)O[C@@H](O1)[C@]1(COC(=O)c4ccccc4)[C@@H]3CC21OC1OC(CO)C(O)C(O)C1O` (stereo not given in full): the Potency entry was “inactive”. As for `O=C(O)CC1OC(=O)c2c(O)cccc21` (stereo not given), the Potency result is “inactive”. On to `CC(=O)[C@@H]1[C@@H](O)C[C@H]2[C@]3(C)CC[C@H]4C(C)(C)CCC[C@]4(CO)[C@H]3C[C@H]3OC(=O)[C@@H]1[C@@]32C`, for which the Potency entry is “inactive”.

Consider `CC[C@H](C)[C@H](NC(=O)C(Cc1ccc(O)cc1)NC(=O)C(Cc1c[nH]c2ccccc12)NC(=O)[C@H](C)N)C(=O)N1C(C(=O)NC(Cc2ccc(O)cc2)C(=O)O)CC2(c3ccc(O)cc3)c3ccccc3NC12` (stereo not given in full) (H-A[ξW][ξY]I[X4][ξY]-OH), for which the Potency result was “inactive”. On to `COc1ccc([C@@H]2c3cc(OC)c(OC)cc3C(=O)[C@H](C)C2C)cc1OC` (stereo not given in full), for which the activation is -0.416% [at 9.19 µM].

Consider `C/C=C/C(=O)[C@@H](C)C1=CC(=O)C2=C(O[C@@]34CC[C@H](O)C(C)(C)[C@@H]3CC[C@H](C)[C@@]4(C)C2)C1=O`, for which the Potency entry was “inactive”.

Regarding `C[C@@H]1C[C@H]2C[C@]3(CCCCN3C)[C@@H]3C[C@H]2[C@H](C1)N(C)C3`, the Potency entry was “inactive”. As for `Oc1ccc([C@H]2Oc3ccc(/C=C/c4cc(O)cc(O)c4)cc3C2c2cc(O)cc(O)c2)cc1` (stereo not given in full), the Potency entry was “inactive”.
